Results reported in the supplement of paper PMC7765376.
The full ranking holds about 1,500 compounds; the median of “Excess HSA synergy score (sum over dose matrix of excess over highest single agent)” is about 43, and the lowest 2% start at about -900. Shown is part of a subset that was picked to be rich in the lowest values.

Tested on: PEO-1
Experiment: Excess HSA synergy score (sum over dose matrix of excess over highest single agent) (score (summed % response)); higher = less synergy / more antagonism (negative = synergy)
Conditions: 72 h, read-out: viability/apoptosis luminescence (CellTiter-Glo or Caspase3-Glo / not stated per table)
[1] = matrix design: 6x6, 5-fold dilutions (primary screen)
[2] = matrix design: 10x10, 9-step dilutions (confirmatory)

| SMILES | Excess HSA synergy score [1] | Excess HSA synergy score [2] |
| --- | --- | --- |
| C=CC(=O)Nc1cc2c(Nc3ccc(F)c(Cl)c3)ncnc2cc1C#CC(C)(C)N1CCN(C)CC1 + CC[C@H](NC(=O)[C@H](C)NC)C(=O)N1C[C@@H](O)C[C@H]1Cc1c(-c2[nH]c3cc(F)ccc3c2C[C@@H]2C[C@H](O)CN2C(=O)[C@H](CC)NC(=O)[C@H](C)NC)[nH]c2cc(F)ccc12 [Birinapant] | 44.3 | – |
| O=C(O)c1ccccc1C(=O)Nc1ccc(-c2ccccc2)cc1 [Kartogenin] + CC[C@H](NC(=O)[C@H](C)NC)C(=O)N1C[C@@H](O)C[C@H]1Cc1c(-c2[nH]c3cc(F)ccc3c2C[C@@H]2C[C@H](O)CN2C(=O)[C@H](CC)NC(=O)[C@H](C)NC)[nH]c2cc(F)ccc12 [Birinapant] | 460 | – |
| O=C(NNC(=O)c1ccc(CNS(=O)(=O)c2ccc(F)c(Cl)c2)cc1)c1ccccc1 + CC[C@H](NC(=O)[C@H](C)NC)C(=O)N1C[C@@H](O)C[C@H]1Cc1c(-c2[nH]c3cc(F)ccc3c2C[C@@H]2C[C@H](O)CN2C(=O)[C@H](CC)NC(=O)[C@H](C)NC)[nH]c2cc(F)ccc12 [Birinapant] | 144 | – |
| CO[C@H]1C(=O)[C@]2(C)[C@@H](OC)C[C@H]3OC[C@@]3(OC(C)=O)[C@H]2[C@H](OC(=O)c2ccccc2)[C@]2(O)C[C@H](OC(=O)[C@H](O)[C@@H](NC(=O)OC(C)(C)C)c3ccccc3)C(C)=C1C2(C)C [Cabazitaxel] + CC[C@H](NC(=O)[C@H](C)NC)C(=O)N1C[C@@H](O)C[C@H]1Cc1c(-c2[nH]c3cc(F)ccc3c2C[C@@H]2C[C@H](O)CN2C(=O)[C@H](CC)NC(=O)[C@H](C)NC)[nH]c2cc(F)ccc12 [Birinapant] | -61.8 | – |
| Cc1ccc(NC(=O)c2cccc(C(C)(C)C#N)c2)cc1Nc1ccc2ncn(C)c(=O)c2c1 + CC[C@H](NC(=O)[C@H](C)NC)C(=O)N1C[C@@H](O)C[C@H]1Cc1c(-c2[nH]c3cc(F)ccc3c2C[C@@H]2C[C@H](O)CN2C(=O)[C@H](CC)NC(=O)[C@H](C)NC)[nH]c2cc(F)ccc12 [Birinapant] | 31.8 | – |
| COc1cc(C(=O)NC2CCN(C)CC2)ccc1Nc1ncc2c(n1)N(C1CCCC1)CCC(=O)N2C(C)C + CC[C@H](NC(=O)[C@H](C)NC)C(=O)N1C[C@@H](O)C[C@H]1Cc1c(-c2[nH]c3cc(F)ccc3c2C[C@@H]2C[C@H](O)CN2C(=O)[C@H](CC)NC(=O)[C@H](C)NC)[nH]c2cc(F)ccc12 [Birinapant] | 135 | – |
| COC(=O)Nc1ccc(-c2nc(N3CCOCC3)c3cnn(C4CCN(C(=O)OC)CC4)c3n2)cc1 + CC[C@H](NC(=O)[C@H](C)NC)C(=O)N1C[C@@H](O)C[C@H]1Cc1c(-c2[nH]c3cc(F)ccc3c2C[C@@H]2C[C@H](O)CN2C(=O)[C@H](CC)NC(=O)[C@H](C)NC)[nH]c2cc(F)ccc12 [Birinapant] | -64.3 | – |
| CCOc1cc(C(=O)Nc2ccc(Cl)c(-c3nc4ccccc4[nH]3)c2)cc(OCC)c1OCC + CC[C@H](NC(=O)[C@H](C)NC)C(=O)N1C[C@@H](O)C[C@H]1Cc1c(-c2[nH]c3cc(F)ccc3c2C[C@@H]2C[C@H](O)CN2C(=O)[C@H](CC)NC(=O)[C@H](C)NC)[nH]c2cc(F)ccc12 [Birinapant] | 142 | – |
| CC1(C)OC2=C(C(=O)c3ccccc3C2=O)[C@H](NCc2ccccc2)[C@@H]1O + CC[C@H](NC(=O)[C@H](C)NC)C(=O)N1C[C@@H](O)C[C@H]1Cc1c(-c2[nH]c3cc(F)ccc3c2C[C@@H]2C[C@H](O)CN2C(=O)[C@H](CC)NC(=O)[C@H](C)NC)[nH]c2cc(F)ccc12 [Birinapant] | 60.3 | – |
| CCNC(=O)Nc1ccc(-c2nc3c(c(N4CCOC[C@@H]4C)n2)CCN(C2COC2)C3)cc1 + CC[C@H](NC(=O)[C@H](C)NC)C(=O)N1C[C@@H](O)C[C@H]1Cc1c(-c2[nH]c3cc(F)ccc3c2C[C@@H]2C[C@H](O)CN2C(=O)[C@H](CC)NC(=O)[C@H](C)NC)[nH]c2cc(F)ccc12 [Birinapant] | -44.2 | – |
| Cc1nc(Nc2n[nH]c3c2CN(C(=O)N[C@H](CN(C)C)c2ccccc2)C3(C)C)c2sccc2n1 + CC[C@H](NC(=O)[C@H](C)NC)C(=O)N1C[C@@H](O)C[C@H]1Cc1c(-c2[nH]c3cc(F)ccc3c2C[C@@H]2C[C@H](O)CN2C(=O)[C@H](CC)NC(=O)[C@H](C)NC)[nH]c2cc(F)ccc12 [Birinapant] | -399 | -1930 |
| CC(C)(C)c1cc(C(C)(C)C)c(NC(=O)c2c[nH]c3ccccc3c2=O)cc1O [Ivacaftor] + CC[C@H](NC(=O)[C@H](C)NC)C(=O)N1C[C@@H](O)C[C@H]1Cc1c(-c2[nH]c3cc(F)ccc3c2C[C@@H]2C[C@H](O)CN2C(=O)[C@H](CC)NC(=O)[C@H](C)NC)[nH]c2cc(F)ccc12 [Birinapant] | 116 | – |
| Cc1cnc(-c2cc(N3CCN(C(=O)CCS(C)(=O)=O)CC3)ncc2Cl)c(C)c1 + CC[C@H](NC(=O)[C@H](C)NC)C(=O)N1C[C@@H](O)C[C@H]1Cc1c(-c2[nH]c3cc(F)ccc3c2C[C@@H]2C[C@H](O)CN2C(=O)[C@H](CC)NC(=O)[C@H](C)NC)[nH]c2cc(F)ccc12 [Birinapant] | 211 | – |
| COc1ccc(-n2nc(C(N)=O)c3c2C(=O)N(c2ccc(N4CCCCC4=O)cc2)CC3)cc1 [Apixaban] + CC[C@H](NC(=O)[C@H](C)NC)C(=O)N1C[C@@H](O)C[C@H]1Cc1c(-c2[nH]c3cc(F)ccc3c2C[C@@H]2C[C@H](O)CN2C(=O)[C@H](CC)NC(=O)[C@H](C)NC)[nH]c2cc(F)ccc12 [Birinapant] | -103 | – |
| CC[C@@H]1C(=O)N(C)c2cnc(Nc3ccc(C(=O)N[C@H]4CC[C@H](N5CCN(CC6CC6)CC5)CC4)cc3OC)nc2N1C(C)C [Volasertib] + CC[C@H](NC(=O)[C@H](C)NC)C(=O)N1C[C@@H](O)C[C@H]1Cc1c(-c2[nH]c3cc(F)ccc3c2C[C@@H]2C[C@H](O)CN2C(=O)[C@H](CC)NC(=O)[C@H](C)NC)[nH]c2cc(F)ccc12 [Birinapant] | 22.4 | -1030 |
| O=C1NC(=O)[C@@H](c2cn3c4c(cccc24)CCC3)[C@@H]1c1c[nH]c2ccccc12 [Tivantinib] + CC[C@H](NC(=O)[C@H](C)NC)C(=O)N1C[C@@H](O)C[C@H]1Cc1c(-c2[nH]c3cc(F)ccc3c2C[C@@H]2C[C@H](O)CN2C(=O)[C@H](CC)NC(=O)[C@H](C)NC)[nH]c2cc(F)ccc12 [Birinapant] | -96.6 | – |
| O=C(CCN1CCN(C(=O)OCc2cc(Cl)cc(Cl)c2)CC1)c1ccc2[nH]c(=O)oc2c1 + CC[C@H](NC(=O)[C@H](C)NC)C(=O)N1C[C@@H](O)C[C@H]1Cc1c(-c2[nH]c3cc(F)ccc3c2C[C@@H]2C[C@H](O)CN2C(=O)[C@H](CC)NC(=O)[C@H](C)NC)[nH]c2cc(F)ccc12 [Birinapant] | -22.5 | – |
| Cc1noc(-c2ccc(CSCCC(=O)O)cc2)c1NC(=O)OC(C)c1ccccc1Cl (stereo unspecified) + CC[C@H](NC(=O)[C@H](C)NC)C(=O)N1C[C@@H](O)C[C@H]1Cc1c(-c2[nH]c3cc(F)ccc3c2C[C@@H]2C[C@H](O)CN2C(=O)[C@H](CC)NC(=O)[C@H](C)NC)[nH]c2cc(F)ccc12 [Birinapant] | 351 | – |
| CC[C@@H]1C(=O)N(C)c2cnc(Nc3ccc(C(=O)NC4CCN(C)CC4)cc3OC)nc2N1C1CCCC1 + CC[C@H](NC(=O)[C@H](C)NC)C(=O)N1C[C@@H](O)C[C@H]1Cc1c(-c2[nH]c3cc(F)ccc3c2C[C@@H]2C[C@H](O)CN2C(=O)[C@H](CC)NC(=O)[C@H](C)NC)[nH]c2cc(F)ccc12 [Birinapant] | -84.2 | – |
| CCOC(=O)N1CCN(/[N+]([O-])=N/Oc2ccc([N+](=O)[O-])cc2C#N)CC1 + CC[C@H](NC(=O)[C@H](C)NC)C(=O)N1C[C@@H](O)C[C@H]1Cc1c(-c2[nH]c3cc(F)ccc3c2C[C@@H]2C[C@H](O)CN2C(=O)[C@H](CC)NC(=O)[C@H](C)NC)[nH]c2cc(F)ccc12 [Birinapant] | 10.9 | – |
| CN1CCN(c2nc(C3=C(c4c[nH]c5ccccc45)C(=O)NC3=O)c3ccccc3n2)CC1 [Sotrastaurin] + CC[C@H](NC(=O)[C@H](C)NC)C(=O)N1C[C@@H](O)C[C@H]1Cc1c(-c2[nH]c3cc(F)ccc3c2C[C@@H]2C[C@H](O)CN2C(=O)[C@H](CC)NC(=O)[C@H](C)NC)[nH]c2cc(F)ccc12 [Birinapant] | 84.5 | – |
| C=C(C)[C@@H]1CC[C@]2(C)CC[C@]3(C)[C@H](CC[C@@H]4[C@@]5(C)CC[C@H](O)C(C)(C)[C@@H]5CC[C@]43C)[C@@H]12 [Lupeol] + CC[C@H](NC(=O)[C@H](C)NC)C(=O)N1C[C@@H](O)C[C@H]1Cc1c(-c2[nH]c3cc(F)ccc3c2C[C@@H]2C[C@H](O)CN2C(=O)[C@H](CC)NC(=O)[C@H](C)NC)[nH]c2cc(F)ccc12 [Birinapant] | -39.9 | – |
| C[C@@H](Oc1cc(-c2cnn(C3CCNCC3)c2)cnc1N)c1c(Cl)ccc(F)c1Cl [Crizotinib] + CC[C@H](NC(=O)[C@H](C)NC)C(=O)N1C[C@@H](O)C[C@H]1Cc1c(-c2[nH]c3cc(F)ccc3c2C[C@@H]2C[C@H](O)CN2C(=O)[C@H](CC)NC(=O)[C@H](C)NC)[nH]c2cc(F)ccc12 [Birinapant] | -219 | – |
| CCNC(=O)Nc1ccc2ncc(Nc3ccc(C)cc3)nc2n1 + CC[C@H](NC(=O)[C@H](C)NC)C(=O)N1C[C@@H](O)C[C@H]1Cc1c(-c2[nH]c3cc(F)ccc3c2C[C@@H]2C[C@H](O)CN2C(=O)[C@H](CC)NC(=O)[C@H](C)NC)[nH]c2cc(F)ccc12 [Birinapant] | 77.2 | – |
